Test results: publication PMC7862700, “An all-to-all approach to the identification of sequence-specific readers for epigenetic DNA modifications on cytosine”

How the values were obtained:
Test in all cases: DAPPL (digital affinity profiling via proximity ligation, sequencing); 10 mM Tris-HCl pH 7.5, 50 mM NaCl, 1 mM DTT, 4% glycerol, room temperature, 30 min; GST-TFs on glutathione beads, 16-mer random dsDNA library, 0.1% formaldehyde crosslink after washing; high values mean tight binding
FEV = target: T1, FEV (Homo sapiens, UniProt Q99581 1-238); details: protein: recombinant; tags: N-terminal GST; dsDNA, one strand shown
T1 sequence: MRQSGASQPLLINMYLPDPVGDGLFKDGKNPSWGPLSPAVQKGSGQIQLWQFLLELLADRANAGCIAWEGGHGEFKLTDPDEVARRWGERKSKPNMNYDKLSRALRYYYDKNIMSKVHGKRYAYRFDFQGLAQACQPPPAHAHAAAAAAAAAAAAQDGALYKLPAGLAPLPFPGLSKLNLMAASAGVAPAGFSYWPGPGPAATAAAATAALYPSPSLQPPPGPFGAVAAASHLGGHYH
In short: (§1)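 Binding signal is each hexamer's read frequency for a factor divided by its frequency in the tag-only sample. The factors were GST-fused human transcription factors from yeast, captured on glutathione beads, DNA-barcoded and pooled with that sample. Pools were incubated with 200 nmole of a random double-stranded 16-mer DNA library in Tris/NaCl/DTT/glycerol buffer at room temperature for 30 min, then washed, crosslinked with 0.1% formaldehyde, proximity-ligated with BsaI/T4 ligase (1 h, 37 °C), PCR-amplified and sequenced on an Illumina NextSeq500.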

ETV5 = ETV5 (Homo sapiens, UniProt P41161 1-510); details: protein: recombinant; tags: N-terminal GST; dsDNA, one strand shown
Chain of ETV5 (P41161 whole entry): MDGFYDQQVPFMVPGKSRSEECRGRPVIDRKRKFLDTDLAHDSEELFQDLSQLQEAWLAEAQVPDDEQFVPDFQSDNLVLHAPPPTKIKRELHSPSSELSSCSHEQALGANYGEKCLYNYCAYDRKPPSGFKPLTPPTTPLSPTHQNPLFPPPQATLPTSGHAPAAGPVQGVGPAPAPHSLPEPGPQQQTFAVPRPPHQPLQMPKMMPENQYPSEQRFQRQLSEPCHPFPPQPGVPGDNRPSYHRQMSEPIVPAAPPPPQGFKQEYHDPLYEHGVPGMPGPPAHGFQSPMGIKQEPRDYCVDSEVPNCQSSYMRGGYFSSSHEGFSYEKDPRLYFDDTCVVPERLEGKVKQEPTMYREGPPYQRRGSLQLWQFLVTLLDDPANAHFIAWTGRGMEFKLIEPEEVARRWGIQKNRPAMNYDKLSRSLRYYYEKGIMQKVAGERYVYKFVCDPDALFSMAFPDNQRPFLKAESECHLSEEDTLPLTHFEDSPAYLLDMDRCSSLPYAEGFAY
In short: as §1

HSF1 = HSF1 (Homo sapiens, UniProt Q00613 1-529); details: protein: recombinant; tags: N-terminal GST; chain copies: 3; dsDNA, one strand shown
Chain of HSF1 (Q00613 whole entry): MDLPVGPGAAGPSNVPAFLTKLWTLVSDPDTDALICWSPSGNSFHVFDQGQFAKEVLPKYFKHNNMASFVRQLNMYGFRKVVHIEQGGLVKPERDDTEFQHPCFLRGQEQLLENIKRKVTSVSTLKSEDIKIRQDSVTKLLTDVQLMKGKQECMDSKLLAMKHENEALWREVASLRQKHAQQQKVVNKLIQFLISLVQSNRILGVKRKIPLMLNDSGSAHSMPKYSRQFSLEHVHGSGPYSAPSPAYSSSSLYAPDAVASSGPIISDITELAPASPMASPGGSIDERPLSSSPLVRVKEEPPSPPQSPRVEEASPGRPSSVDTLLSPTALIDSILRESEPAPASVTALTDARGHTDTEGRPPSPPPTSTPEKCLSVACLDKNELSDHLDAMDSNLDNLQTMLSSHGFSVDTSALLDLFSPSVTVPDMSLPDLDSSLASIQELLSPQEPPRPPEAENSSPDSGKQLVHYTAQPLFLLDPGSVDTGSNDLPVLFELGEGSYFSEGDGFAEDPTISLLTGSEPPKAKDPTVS
In short: as §1

SPIC = target: T2, SPIC (Homo sapiens, UniProt Q8N5J4 1-248); details: protein: recombinant; tags: N-terminal GST; dsDNA, one strand shown
T2 sequence: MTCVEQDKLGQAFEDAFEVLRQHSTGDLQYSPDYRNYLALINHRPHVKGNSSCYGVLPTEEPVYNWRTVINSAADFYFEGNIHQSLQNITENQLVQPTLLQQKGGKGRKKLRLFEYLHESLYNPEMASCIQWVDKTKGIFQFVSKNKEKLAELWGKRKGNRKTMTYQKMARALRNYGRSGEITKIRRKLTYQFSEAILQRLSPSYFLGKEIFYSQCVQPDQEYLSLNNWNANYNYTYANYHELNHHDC
In short: as §1

ELF4 = ELF4 (Homo sapiens, UniProt Q99607 1-663); details: protein: recombinant; tags: N-terminal GST; dsDNA, one strand shown
Chain of ELF4 (Q99607 whole entry): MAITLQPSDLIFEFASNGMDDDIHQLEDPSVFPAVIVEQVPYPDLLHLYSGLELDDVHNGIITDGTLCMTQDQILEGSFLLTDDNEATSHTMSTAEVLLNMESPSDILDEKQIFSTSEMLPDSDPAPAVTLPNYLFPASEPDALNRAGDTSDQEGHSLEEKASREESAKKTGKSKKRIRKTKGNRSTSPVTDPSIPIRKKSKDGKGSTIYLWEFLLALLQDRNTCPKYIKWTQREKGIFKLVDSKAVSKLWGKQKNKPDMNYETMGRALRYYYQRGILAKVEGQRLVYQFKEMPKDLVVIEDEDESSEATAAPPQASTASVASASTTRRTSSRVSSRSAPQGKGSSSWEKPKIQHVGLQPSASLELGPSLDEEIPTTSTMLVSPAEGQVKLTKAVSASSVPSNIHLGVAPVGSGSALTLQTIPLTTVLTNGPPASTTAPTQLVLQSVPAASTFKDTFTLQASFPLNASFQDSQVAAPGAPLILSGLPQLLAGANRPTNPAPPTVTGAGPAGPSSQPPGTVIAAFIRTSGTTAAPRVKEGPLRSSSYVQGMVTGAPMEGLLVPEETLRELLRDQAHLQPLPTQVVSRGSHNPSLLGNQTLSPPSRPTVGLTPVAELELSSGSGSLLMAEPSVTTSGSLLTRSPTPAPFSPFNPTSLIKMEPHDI
In short: as §1

ELK4 = target: T3, ELK4 (Homo sapiens, UniProt P28324-2 1-405); details: protein: recombinant; tags: N-terminal GST; dsDNA, one strand shown
T3 sequence: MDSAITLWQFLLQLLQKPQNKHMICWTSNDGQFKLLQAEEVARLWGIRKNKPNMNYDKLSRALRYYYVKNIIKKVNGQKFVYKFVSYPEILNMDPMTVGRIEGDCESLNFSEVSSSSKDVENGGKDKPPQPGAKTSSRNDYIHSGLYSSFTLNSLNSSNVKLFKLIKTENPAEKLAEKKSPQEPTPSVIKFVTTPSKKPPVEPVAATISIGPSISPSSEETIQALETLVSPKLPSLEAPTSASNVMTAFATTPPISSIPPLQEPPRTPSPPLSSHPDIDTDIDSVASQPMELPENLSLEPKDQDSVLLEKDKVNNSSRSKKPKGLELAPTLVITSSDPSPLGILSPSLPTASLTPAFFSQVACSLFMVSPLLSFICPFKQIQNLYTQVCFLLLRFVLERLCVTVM
In short: as §1

ETV2 = target: T4, ETV2 (Homo sapiens, UniProt O00321 1-342); details: protein: recombinant; tags: N-terminal GST; dsDNA, one strand shown
T4 sequence: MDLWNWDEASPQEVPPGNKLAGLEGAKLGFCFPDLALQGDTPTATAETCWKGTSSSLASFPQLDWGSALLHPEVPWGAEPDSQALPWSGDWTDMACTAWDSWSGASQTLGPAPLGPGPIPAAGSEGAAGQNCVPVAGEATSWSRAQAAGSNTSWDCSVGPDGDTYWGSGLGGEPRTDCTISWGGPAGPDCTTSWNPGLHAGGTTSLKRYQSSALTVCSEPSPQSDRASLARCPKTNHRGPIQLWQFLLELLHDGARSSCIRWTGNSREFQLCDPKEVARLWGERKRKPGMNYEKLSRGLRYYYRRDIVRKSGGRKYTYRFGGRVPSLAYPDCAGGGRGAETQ
In short: as §1

ELF3 = target: T5, ELF3 (Homo sapiens, UniProt P78545 1-371); details: protein: recombinant; tags: N-terminal GST; dsDNA, one strand shown
T5 sequence: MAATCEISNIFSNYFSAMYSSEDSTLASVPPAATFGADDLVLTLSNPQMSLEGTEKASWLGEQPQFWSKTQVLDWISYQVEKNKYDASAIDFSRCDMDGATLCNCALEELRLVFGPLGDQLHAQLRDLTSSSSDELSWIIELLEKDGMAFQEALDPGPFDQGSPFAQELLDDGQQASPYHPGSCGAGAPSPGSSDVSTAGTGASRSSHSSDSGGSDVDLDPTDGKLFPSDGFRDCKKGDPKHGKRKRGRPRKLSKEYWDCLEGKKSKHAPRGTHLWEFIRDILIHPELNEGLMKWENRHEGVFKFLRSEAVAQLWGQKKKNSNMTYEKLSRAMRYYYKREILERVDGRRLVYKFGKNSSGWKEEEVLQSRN
In short: as §1

CRX = CRX (Homo sapiens, UniProt O43186 1-299); details: protein: recombinant; tags: N-terminal GST; dsDNA, one strand shown
Chain of CRX (O43186 whole entry): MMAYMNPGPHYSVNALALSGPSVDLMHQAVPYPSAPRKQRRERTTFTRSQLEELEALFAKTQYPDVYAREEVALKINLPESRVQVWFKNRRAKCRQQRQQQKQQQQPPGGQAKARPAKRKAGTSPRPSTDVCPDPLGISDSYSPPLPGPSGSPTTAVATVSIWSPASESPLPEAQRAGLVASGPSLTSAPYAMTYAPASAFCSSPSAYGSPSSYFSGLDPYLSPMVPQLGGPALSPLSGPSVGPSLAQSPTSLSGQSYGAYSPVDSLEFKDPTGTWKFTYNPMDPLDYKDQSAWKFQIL
In short: as §1

ETV1 = ETV1 (Homo sapiens, UniProt P50549 1-477); details: protein: recombinant; tags: N-terminal GST; dsDNA, one strand shown
Chain of ETV1 (P50549 whole entry): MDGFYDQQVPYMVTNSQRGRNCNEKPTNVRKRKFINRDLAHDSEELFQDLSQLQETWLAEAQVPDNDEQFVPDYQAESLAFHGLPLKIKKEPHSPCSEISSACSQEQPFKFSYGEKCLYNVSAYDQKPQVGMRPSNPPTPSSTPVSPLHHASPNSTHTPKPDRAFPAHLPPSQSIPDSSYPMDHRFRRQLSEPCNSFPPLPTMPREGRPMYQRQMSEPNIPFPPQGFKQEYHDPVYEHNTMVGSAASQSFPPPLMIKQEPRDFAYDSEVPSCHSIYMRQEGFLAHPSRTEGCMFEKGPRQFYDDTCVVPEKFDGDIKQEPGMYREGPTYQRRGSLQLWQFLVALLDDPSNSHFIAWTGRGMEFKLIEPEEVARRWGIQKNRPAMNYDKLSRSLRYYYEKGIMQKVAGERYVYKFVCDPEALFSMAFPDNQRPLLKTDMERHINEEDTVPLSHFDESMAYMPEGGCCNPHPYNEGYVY
In short: as §1

ERF = target: T6, ERF (Homo sapiens, UniProt P50548 1-548); details: protein: recombinant; tags: N-terminal GST; dsDNA, one strand shown
T6 sequence: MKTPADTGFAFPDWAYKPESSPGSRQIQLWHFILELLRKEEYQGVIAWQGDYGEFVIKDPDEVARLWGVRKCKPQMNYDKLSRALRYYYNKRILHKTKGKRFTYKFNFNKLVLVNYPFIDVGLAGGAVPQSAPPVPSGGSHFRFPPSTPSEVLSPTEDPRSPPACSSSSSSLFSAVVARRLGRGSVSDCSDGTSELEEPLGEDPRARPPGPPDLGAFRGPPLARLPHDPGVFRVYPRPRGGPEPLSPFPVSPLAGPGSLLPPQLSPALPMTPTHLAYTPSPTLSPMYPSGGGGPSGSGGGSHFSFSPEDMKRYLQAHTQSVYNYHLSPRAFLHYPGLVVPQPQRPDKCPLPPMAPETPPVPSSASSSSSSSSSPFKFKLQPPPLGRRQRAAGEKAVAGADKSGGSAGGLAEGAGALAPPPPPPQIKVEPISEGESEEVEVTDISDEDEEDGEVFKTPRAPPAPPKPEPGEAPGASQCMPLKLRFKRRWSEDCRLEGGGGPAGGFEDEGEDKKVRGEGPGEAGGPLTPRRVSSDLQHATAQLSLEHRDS
In short: as §1

ETV3L = target: T7, ETV3L (Homo sapiens, UniProt Q6ZN32 1-361); details: protein: recombinant; tags: N-terminal GST; dsDNA, one strand shown
T7 sequence: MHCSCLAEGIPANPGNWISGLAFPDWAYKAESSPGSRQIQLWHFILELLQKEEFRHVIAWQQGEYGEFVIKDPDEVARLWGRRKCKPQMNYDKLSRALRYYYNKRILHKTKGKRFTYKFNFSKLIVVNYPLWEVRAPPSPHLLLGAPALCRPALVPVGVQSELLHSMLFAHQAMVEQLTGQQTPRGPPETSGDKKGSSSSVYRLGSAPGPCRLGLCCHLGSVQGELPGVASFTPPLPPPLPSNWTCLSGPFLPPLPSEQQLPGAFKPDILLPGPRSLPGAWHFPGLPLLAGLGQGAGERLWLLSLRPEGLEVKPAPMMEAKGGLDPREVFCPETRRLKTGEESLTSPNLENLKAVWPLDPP
In short: as §1

ETS2 = target: T8, ETS2 (Homo sapiens, UniProt P15036 1-469); details: protein: recombinant; tags: N-terminal GST; dsDNA, one strand shown
T8 sequence: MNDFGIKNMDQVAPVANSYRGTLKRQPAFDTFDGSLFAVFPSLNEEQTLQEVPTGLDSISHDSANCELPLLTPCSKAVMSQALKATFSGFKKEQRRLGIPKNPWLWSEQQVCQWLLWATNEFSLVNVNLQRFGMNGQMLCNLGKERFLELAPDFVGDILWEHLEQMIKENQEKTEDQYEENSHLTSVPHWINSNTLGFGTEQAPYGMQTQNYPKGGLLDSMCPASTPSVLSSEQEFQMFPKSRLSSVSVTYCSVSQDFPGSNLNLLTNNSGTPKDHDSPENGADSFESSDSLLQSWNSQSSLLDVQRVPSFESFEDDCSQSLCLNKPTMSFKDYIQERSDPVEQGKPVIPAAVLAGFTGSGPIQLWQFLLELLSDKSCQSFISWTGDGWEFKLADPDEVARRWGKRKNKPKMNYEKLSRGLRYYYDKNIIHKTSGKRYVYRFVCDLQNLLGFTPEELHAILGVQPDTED
In short: as §1

SPDEF = target: T9, SPDEF (Homo sapiens, UniProt O95238 1-335); details: protein: recombinant; tags: N-terminal GST; dsDNA, one strand shown
T9 sequence: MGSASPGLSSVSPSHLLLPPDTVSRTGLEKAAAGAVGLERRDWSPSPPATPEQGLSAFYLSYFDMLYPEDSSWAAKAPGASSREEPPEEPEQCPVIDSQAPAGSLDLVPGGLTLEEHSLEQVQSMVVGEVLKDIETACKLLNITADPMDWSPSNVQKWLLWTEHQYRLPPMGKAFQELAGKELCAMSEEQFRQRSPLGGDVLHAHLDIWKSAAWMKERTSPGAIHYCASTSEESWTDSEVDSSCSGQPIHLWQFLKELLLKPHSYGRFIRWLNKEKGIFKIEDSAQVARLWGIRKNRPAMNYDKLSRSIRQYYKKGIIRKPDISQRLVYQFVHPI
In short: as §1

ETV7 = target: T10, ETV7 (Homo sapiens, UniProt Q9Y603 1-341); details: protein: recombinant; tags: N-terminal GST; dsDNA, one strand shown
T10 sequence: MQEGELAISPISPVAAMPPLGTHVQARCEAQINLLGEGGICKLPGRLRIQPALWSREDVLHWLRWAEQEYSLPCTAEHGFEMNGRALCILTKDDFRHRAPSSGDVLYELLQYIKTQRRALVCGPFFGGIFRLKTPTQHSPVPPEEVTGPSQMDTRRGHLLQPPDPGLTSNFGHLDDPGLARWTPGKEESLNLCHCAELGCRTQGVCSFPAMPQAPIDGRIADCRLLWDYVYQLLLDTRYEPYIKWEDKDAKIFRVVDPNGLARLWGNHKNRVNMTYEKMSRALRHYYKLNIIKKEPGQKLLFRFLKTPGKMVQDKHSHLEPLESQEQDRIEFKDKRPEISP
In short: as §1

ELF5 = target: T11, ELF5 (Homo sapiens, UniProt Q9UKW6-2 1-255); details: protein: recombinant; tags: N-terminal GST; dsDNA, one strand shown
T11 sequence: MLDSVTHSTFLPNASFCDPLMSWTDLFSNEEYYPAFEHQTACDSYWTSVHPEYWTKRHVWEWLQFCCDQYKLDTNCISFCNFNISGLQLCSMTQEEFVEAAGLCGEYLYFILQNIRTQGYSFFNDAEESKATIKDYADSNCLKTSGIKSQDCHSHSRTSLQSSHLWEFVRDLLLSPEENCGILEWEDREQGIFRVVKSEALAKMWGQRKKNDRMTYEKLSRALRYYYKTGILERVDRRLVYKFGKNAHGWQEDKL
In short: as §1

ETV3 = target: T12, ETV3 (Homo sapiens, UniProt P41162-2 1-143); details: protein: recombinant; tags: N-terminal GST; dsDNA, one strand shown
T12 sequence: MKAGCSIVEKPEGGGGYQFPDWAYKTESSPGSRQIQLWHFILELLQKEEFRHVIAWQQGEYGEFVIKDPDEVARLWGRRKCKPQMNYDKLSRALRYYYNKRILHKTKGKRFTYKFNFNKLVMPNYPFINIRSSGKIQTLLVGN
In short: as §1

ETV6 = ETV6 (Homo sapiens, UniProt P41212 1-452); details: protein: recombinant; tags: N-terminal GST; dsDNA, one strand shown
Chain of ETV6 (P41212 whole entry): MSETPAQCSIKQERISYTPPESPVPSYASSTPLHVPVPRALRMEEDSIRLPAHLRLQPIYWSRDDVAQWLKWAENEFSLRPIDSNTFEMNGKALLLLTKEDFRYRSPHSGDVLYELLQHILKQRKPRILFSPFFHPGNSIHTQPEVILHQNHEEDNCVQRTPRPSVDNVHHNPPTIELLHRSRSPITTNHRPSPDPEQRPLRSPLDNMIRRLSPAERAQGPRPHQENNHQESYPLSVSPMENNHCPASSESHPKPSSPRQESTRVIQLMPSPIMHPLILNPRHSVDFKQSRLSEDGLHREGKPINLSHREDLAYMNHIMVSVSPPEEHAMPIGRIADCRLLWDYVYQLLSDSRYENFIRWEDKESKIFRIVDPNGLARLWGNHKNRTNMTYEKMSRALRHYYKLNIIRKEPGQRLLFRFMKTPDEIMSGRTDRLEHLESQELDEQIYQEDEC
In short: as §1

TTCAGC
binding signal (FEV): 1.25 fold enrichment (6-mer frequency, TF over GST control)
binding signal (ETV5): 1.22 fold enrichment (6-mer frequency, TF over GST control)
binding signal (HSF1): 1.04 fold enrichment (6-mer frequency, TF over GST control)
binding signal (SPIC): 1.16 fold enrichment (6-mer frequency, TF over GST control)
binding signal (ELF4): 1.28 fold enrichment (6-mer frequency, TF over GST control)
binding signal (ELK4): 1.23 fold enrichment (6-mer frequency, TF over GST control)
binding signal (ETV2): 1.14 fold enrichment (6-mer frequency, TF over GST control)
binding signal (ELF3): 1.27 fold enrichment (6-mer frequency, TF over GST control)
binding signal (CRX): 1.19 fold enrichment (6-mer frequency, TF over GST control)
binding signal (ETV1): 1.3 fold enrichment (6-mer frequency, TF over GST control)
binding signal (ERF): 1.14 fold enrichment (6-mer frequency, TF over GST control)
binding signal (ETV3L): 1.21 fold enrichment (6-mer frequency, TF over GST control)
binding signal (ETS2): 1.27 fold enrichment (6-mer frequency, TF over GST control)
binding signal (SPDEF): 1.12 fold enrichment (6-mer frequency, TF over GST control)
binding signal (ETV7): 1.27 fold enrichment (6-mer frequency, TF over GST control)
binding signal (ELF5): 1.16 fold enrichment (6-mer frequency, TF over GST control)
binding signal (ETV3): 1.32 fold enrichment (6-mer frequency, TF over GST control)
binding signal (ETV6): 1.2 fold enrichment (6-mer frequency, TF over GST control)
